From PubChem BioAssay (NCI)
The panel holds about 83,000 compounds, 20% with a hit somewhere; the sample as a whole holds those more often.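 Interpretation: 100, growth as untreated; towards 0, rising growth inhibition; 0, no net growth; 0 to -100, cell death. Compounds scoring below 10 were considered active.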 Values without a mark were called inactive. Calls of active or inactive are those of the source.

Columns and labels:
Assay in all cases: NCI-60 one-dose screen, 48 h (100 = growth as untreated, 0 = no growth, -100 = all killed)
Settings in all cases: 10 µM unless noted
SR leukemia = system: SR leukemia
RPMI-8226 leukemia = system: RPMI-8226 leukemia
OVCAR-8 ovarian = system: OVCAR-8 ovarian
OVCAR-5 ovarian = system: OVCAR-5 ovarian
OVCAR-4 ovarian = system: OVCAR-4 ovarian
SK-OV-3 ovarian = system: SK-OV-3 ovarian
IGROV1 ovarian = system: IGROV1 ovarian
OVCAR-3 ovarian = system: OVCAR-3 ovarian
HS 578T breast = system: HS 578T breast
NCI/ADR-RES ovarian = system: NCI/ADR-RES ovarian

| SMILES | growth (SR leukemia) | growth (RPMI-8226 leukemia) | growth (OVCAR-8 ovarian) | growth (OVCAR-5 ovarian) | growth (OVCAR-4 ovarian) | growth (SK-OV-3 ovarian) | growth (IGROV1 ovarian) | growth (OVCAR-3 ovarian) | growth (HS 578T breast) | growth (NCI/ADR-RES ovarian) |
| --- | --- | --- | --- | --- | --- | --- | --- | --- | --- | --- |
| O=c1cc(Cc2ccc([N+](=O)[O-])cc2)[nH]c(=O)[nH]1 | 91.9% | 91.6% | 103% | 98.2% | 108% | 99.1% | 117% | 126% | 100% | 109% |
| N/C(=N\C(N)=N\c1nc2ccccc2s1)c1cccc(Br)c1 | 33.2% | 83.3% | 72.6% | 95.2% | 107% | 129% | 66.4% | 103% | 103% | 73.6% |
| C=C[C@@H]1C[C@@H]2Cc3ccccc3N1O2 | 97.1% | 85.5% | 106% | 97.4% | 112% | 114% | 121% | 121% | 100% | 106% |
| Nc1cccc(Cl)c1N | 92.5% | 69.3% | 105% | 108% | 94.4% | 94.3% | 88% | 109% | 98.9% | 102% |
| CC(C)NCCCNC1=C(Cl)C(=O)c2ccccc2C1=O | -22.7% (active) | 68.4% | 56.9% | 138% | 84.1% | 107% | -51.3% (active) | 40.8% | 27.7% | 90.5% |
| CCN(CC)c1ccc(CNc2ccnc3ccccc23)cc1 | 9.72% (active) | 25.2% | 47.4% | 81.7% | 17.1% | 61.4% | 78.2% | 52.5% | 90.1% | 40% |
| CC(C)(C)Nc1c(-c2cccs2)nc2ncccn12 | 92.4% | 94.2% | 104% | 108% | 103% | 99.9% | 102% | 102% | 97.8% | 104% |
| CCCCCCCCC(C)OC(=O)c1nn(C(C)=O)c2ccccc12 (stereo not given) | 126% | 104% | 95.7% | 104% | 99.1% | 109% | 105% | 110% | 101% | 101% |
| CCOC(=O)CC(=O)OC | 76.7% | 97.4% | 103% | 101% | 100% | 101% | 111% | 123% | 114% | 113% |
| O=c1[nH]c(-c2ccccc2)nc(CN2CCCCC2)c1O | 85.1% | 97.6% | 107% | 110% | 110% | 114% | 128% | 110% | 104% | 100% |
| COc1cc(NC(=O)SC2=NCCS2)cc(OC)c1 | 93.9% | 63.2% | 98.7% | 97.7% | 98% | 98% | 139% | 113% | 99.7% | 99% |
| COc1cc2c(cc1OCCCCCn1c3ccccc3c3ccccc31)N=C[C@@H]1CCCN1C2=O | -54.5% (active) | -39.2% (active) | -30.6% (active) | -50% (active) | -7.21% (active) | -47.4% (active) | -68.9% (active) | -80.5% (active) | -63.4% (active) | -6.33% (active) |
| c1ccc(Nc2nc(Nc3ccccc3)nc(Nc3ccccc3)n2)cc1 | 69.8% | 74.5% | 92.2% | 97.1% | 81.2% | 92.7% | 62.5% | 96.4% | 107% | 77.9% |
| CC(C)(C)n1cc(-c2ccnc(NCCCNS(=O)(=O)c3ccc(C(F)(F)F)cc3)c2)c(-c2cccc(O)c2)n1 | -7.63% (active) | -9.47% (active) | 28% | 36.1% | 41.7% | 70.1% | 31.3% | 42.5% | 23.5% | 34.6% |
| O=c1[nH]c2ccc(Br)cc2c2c1C(c1ccc(Cl)cc1)c1c(ncn3nc(-c4ccco4)nc13)O2 (stereo not given) | 62.3% | 58.4% | 79.3% | 73.6% | 67.5% | 59.8% | 44% | 81.7% | 35.6% | 88.2% |
| NC(=O)c1c(NC(=S)Nc2ccc(OC(F)(F)F)cc2)sc2c1CCC1(C2)OCCO1 | 92.1% | 93.2% | 99.7% | 91.9% | 95.3% | 89.9% | 96.3% | 109% | 79.5% | 98.9% |
| C=C1C(=O)O[C@@H]2[C@@H]3O[C@@](C)(CC/C=C(\C)CCC[C@@H]2C)[C@H](O)C[C@@H]13 | 13.7% | 7.48% (active) | 35% | 97.5% | 70.1% | 92% | 42.3% | 13.9% | 72.1% | 37.5% |
| COc1ccc(Nc2ncccc2C(=O)NCc2cn(Cc3cccc(Oc4ccccc4)c3)nn2)c(OC)c1 | 30.3% | 35.5% | 43.4% | 51.1% | 54.9% | 21.6% | 48% | -57.8% (active) | 15.3% | -10% (active) |
| CCC(=O)Oc1ccc(/C(=C(/C)Cc2cccc(OC)c2)c2ccc(OCCN(C)C)cc2)cc1 | -0.896% (active) | 70.7% | 102% | 99.1% | 87.3% | 114% | 95.4% | 92% | 93.5% | 100% |
| CC(C)C1=CC2=C(C=O)C[C@@H]3[C@](C)(CCC[C@@]3(C)C(=O)OCC#CCN3CCCC3)[C@H]2CC1 | 26.4% | 33.8% | 77.9% | 88.1% | 78.1% | 81.8% | 75.4% | 88.7% | 67.9% | 82.2% |
| c1cc2[nH]ncc2cc1-c1nc2ccc3[nH]ncc3c2c2c1CCC2 | 10.9% | 42.5% | 53.9% | 91.7% | 57.9% | 5.23% (active) | 22.6% | 56.4% | 14.9% | 58.1% |
| CC(C)CSc1nc(NN)c(C#N)c(-c2ccc(F)cc2)n1 | 74.8% | 61.2% | 72% | 89.4% | 57.8% | 60.9% | 72.5% | 59.1% | 78.3% | 50.8% |
| CC(C)(C)OC(=O)NC(CSCc1ccccc1)C(=O)ON1C(=O)CCC1=O (stereo not given) | 78.4% | 97.5% | 104% | 106% | 121% | 104% | 114% | 107% | 115% | 103% |
| O=C1/C(=C/c2ccccc2)CN(C(=O)CCN2CCC(=NO)CC2)C/C1=C\c1ccccc1 | 7.97% (active) | -28.6% (active) | 13.6% | 5.29% (active) | 15.3% | 77.5% | -5.65% (active) | -27% (active) | 17% | 14.6% |
| Nc1nc(=O)c2ccccc2s1 | 109% | 94.8% | 121% | 99.6% | 125% | 104% | 122% | 131% | 112% | 113% |
| CC(C)(C)OC(=O)NCCc1ccc(N=C=S)cc1 | 22.5% | 9.22% (active) | 86% | 82.7% | 76.9% | 97.1% | 71.8% | 72.7% | 92.3% | 75.6% |
| Cc1cccc(/C=N/Nc2cc(C)c3cccc(C)c3n2)n1 | 47.2% | 60.8% | 83.3% | 94.3% | 90.2% | 115% | 96.7% | 102% | 108% | 84.5% |
